The values below come from PubChem BioAssay.

Activity calls are given as the source filed them.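 How the source made its calls, unless noted: active means fluorescence slope after compound addition differing from the mean of all screened samples at 99.7% confidence, in either direction; inactive means the rest.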

Assay [1] in a line: inhibitors of TNFa-induced NFkB p65 translocation, primary screen, imaging, HUVEC, MLSMR starter and 10KST1 sets (AID 438;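 active means inhibition above 20% together with a positive visual image hit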;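 further: compound added about 3h40 before a 20 min TNFalpha stimulation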;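 on inhibition: signal is the nuclear over cytoplasmic p65 intensity ratio per well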). The note with it: HUVEC TNFa-induced p65 nuclear translocation; cell count: measured here: nuclei count (cytotoxicity indicator), at 2.08 µM; inhibition: at 2 µM, stronger effect = higher value, 0% TNFa-plus-vehicle, 100% no-TNFa wells.
The nature of assay [2]: inhibitors of mutant huntingtin aggregation, primary screen, imaging, exon1htt(103Q)mCFP cells, high-content imaging (AID 483;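 active means visual image review flags a hit and inhibition of aggregation exceeds 20%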;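 further: compound exposure lasted 3 days before fixation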;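 on nuclei count: percent of the per-plate median nuclei count of sample wells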). Conditions: exon1htt(103Q)mCFP cell line, aggregate imaging, at 2 µM; inhibition of aggregation: stronger effect = higher value; nuclei count: measured here: cell count, toxicity.
Assay [3] in a line: inhibitors of E-selectin induction by TNFa, primary screen, imaging, HUVEC, immunofluorescence, MLSMR starter and 10KST1 sets (AID 487;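 active means visually confirmed hit in the image check and inhibition above 20%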;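 on inhibition: signal is fraction of cell area covered by stained E-selectin grains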;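 on nuclei count: 100% = median nuclei count of all wells on the same plate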). The note with it: HUVEC TNFalpha-induced E-selectin immunofluorescence imaging, at 2 µM; inhibition: stronger effect = higher value; nuclei count: measured here: cell number, toxicity.
Assay [4] concerns the target Voltage-gated potassium channel subunit beta-2 (Rattus norvegicus) (UniProt P62483). Kind of assay: KvBeta enzyme negative modulators, primary screen, biochemical, NADPH fluorescence (AID 622;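 active means fluorescence slope higher than the sample average by over 3 SD, cut at about -0.22 in these data, passing the limit was not always enough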;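 further: slope of raw intensity against log time taken from 70 to 1610 s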). The note with it: recombinant KvBeta, 4-cyanobenzaldehyde reduction, at 10 µM, stronger effect = higher value.
Assay [5] has the same target. Kind of assay: KvBeta positive modulators, primary screen, biochemical, NADPH fluorescence (AID 623;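 active means NADPH fluorescence slope more negative than the mean of all samples by about 3 SD, 99.7% confidence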;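 further: fluorescence intensity change per second fitted from 20 to 320 s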). Conditions: Recombinant KvBeta, NADPH fluorescence decrease slope, 10 min; at 10 µM; stronger effect = lower value.
Assay [6] addresses Alpha-2C adrenergic receptor (Homo sapiens) (UniProt P18825). Kind of assay: modulators of alpha2C/GIRK thallium flux, primary screen, cell-based, HEK293 alpha2C/GIRK1/2 (AID 624).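 Further: slope of fluorescence ratio to pre-addition baseline per second over 15 to 24 s.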 Conditions: thallium flux BTC fluorescence, at 10 µM, actives lie on both sides.
Assay [7] is described as follows: inhibitors of Sendai virus-induced IRF3 signaling, primary screen, TLR/RLR signaling modifier project, cell-based, Sendai virus stimulus, luciferase, 10K MLSCN set (AID 602276;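 active means inhibition at or above 50% at 10 µM; inactive means inhibition below 50%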;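 further: firefly luciferase from ISG56 promoter only with Renilla not read in this screen; 0% = Sendai virus plus DMSO and 100% = medium plus DMSO without virus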). The note with it: HEK293 RL24 IRF3 luciferase reporter, at 10 µM, stronger effect = higher value. (In a reporter assay the amount or activity of a reporter protein is the signal.)
Assay [8] can be described thus: inhibitors of poly I:C-induced TLR3 signaling, primary screen, cell-based, poly I:C stimulus, luciferase, 10K MLSCN set (AID 602277;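 active means inhibition of the reporter signal at or above 50%; inactive means inhibition below 50%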). Conditions: HEK293-TLR3 RL24 IRF3 luciferase reporter, at 10 µM, stronger effect = higher value.

The inhibition is the drop in the measured response relative to a control, in per cent.

Chain of Voltage-gated potassium channel subunit beta-2 (Rattus norvegicus) (P62483 whole entry, looked up): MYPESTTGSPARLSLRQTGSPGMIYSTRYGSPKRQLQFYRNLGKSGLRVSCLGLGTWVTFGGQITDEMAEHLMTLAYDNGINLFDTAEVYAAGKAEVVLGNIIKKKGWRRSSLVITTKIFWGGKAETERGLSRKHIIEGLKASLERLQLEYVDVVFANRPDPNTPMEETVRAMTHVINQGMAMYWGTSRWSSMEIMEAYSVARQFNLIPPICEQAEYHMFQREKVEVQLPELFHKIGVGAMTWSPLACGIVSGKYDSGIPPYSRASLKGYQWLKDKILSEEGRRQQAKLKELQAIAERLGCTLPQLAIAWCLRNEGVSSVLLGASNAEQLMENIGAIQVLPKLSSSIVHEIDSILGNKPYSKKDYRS
Chain of Alpha-2C adrenergic receptor (Homo sapiens) (P18825 whole entry, looked up): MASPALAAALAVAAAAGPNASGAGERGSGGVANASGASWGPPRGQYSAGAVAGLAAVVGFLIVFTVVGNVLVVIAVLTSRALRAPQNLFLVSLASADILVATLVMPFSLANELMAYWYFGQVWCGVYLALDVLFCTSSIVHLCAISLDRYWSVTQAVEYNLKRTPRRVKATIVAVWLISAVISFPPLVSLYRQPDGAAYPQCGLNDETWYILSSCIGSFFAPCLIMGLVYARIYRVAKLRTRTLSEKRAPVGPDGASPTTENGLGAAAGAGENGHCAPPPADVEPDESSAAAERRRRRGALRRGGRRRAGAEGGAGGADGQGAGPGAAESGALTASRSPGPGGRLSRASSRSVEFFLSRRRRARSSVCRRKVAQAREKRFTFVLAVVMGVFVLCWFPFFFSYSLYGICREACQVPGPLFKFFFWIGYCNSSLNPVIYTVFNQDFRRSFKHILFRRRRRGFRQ

On to `Cc1cc(C)n(-c2nc3sc4c(c3c3nnc(SC(C)C)n23)CC(C)(C)OC4)n1`, for which, in assay [1], the cell count was found to be 352. Also, the inhibition in assay [1] was 8.5% (inactive); in assay [3], -22% (inactive); in assay [7], -16.9% (inactive); in assay [8] it was -11.9% (inactive). Further, the inhibition of aggregation in assay [2] was 2.2% (inactive). The nuclei count amounted to 113% in assay [2] and 117% in assay [3]. Besides, in assay [4], the fluorescence slope is -0.455 (inactive). Besides, in assay [5], the NADPH fluorescence slope is 1.9e-05 (inactive). Also, the slope in assay [6] is 0.00472 (inactive).
For `O=C(O)c1cc(Cl)c(Cl)cc1C(=O)N1CCCC1`, the cell count in assay [1] turned out to be 291. The inhibition was 0% (inactive) in assay [1], 7% (inactive) in assay [3], 9.27% (inactive) in assay [7] and 22.8% (inactive) in assay [8]. In assay [2], the inhibition of aggregation is 14.8% (inactive). The values for the nuclei count in assay [2] and in assay [3] were 88.1% and 104%, respectively. The fluorescence slope in assay [4] is -0.311 (inactive). The NADPH fluorescence slope in assay [5] was 4.1e-07 (inactive). Besides, the slope in assay [6] is 0.00644 (inactive).
As to `CC(C)Cc1nnc(NC(=O)CCC(=O)N2CCOCC2)s1`, in assay [1], the cell count is 597. In addition, the inhibition is 8.1% (inactive) in assay [1], 17.3% (inactive) in assay [3], 12.2% (inactive) in assay [7] and 10.8% (inactive) in assay [8]. Besides, in assay [2], the inhibition of aggregation is -2% (inactive). The nuclei count in assay [2] came to 106%; in assay [3] it was 102%. For the same compound, the fluorescence slope in assay [4] was -0.422 (inactive). In addition, in assay [5], the NADPH fluorescence slope is -3.6e-05 (inactive). Besides, in assay [6], the slope is 0.00514 (inactive).
For the compound `Cc1cc2nc(C3CCN(CC4COc5ccccc5O4)CC3)[nH]c2cc1C` (centres undefined), in assay [1], the cell count was 746. Moreover, the inhibition in assay [1] was -8.3% (inactive); in assay [3] it was -56.9% (inactive); in assay [7], -0.371% (inactive); in assay [8], -21.4% (inactive). In assay [2], the inhibition of aggregation was -2.5% (inactive). Also, the nuclei count came out at 92% in assay [2] and 107% in assay [3]. In assay [4], the fluorescence slope was -0.433 (inactive). Besides, the NADPH fluorescence slope in assay [5] is -1.9e-05 (inactive). The slope in assay [6] was 0.00449 (inactive).
Consider `O=C(Nc1nc(-c2ccncc2)cs1)C1COc2ccccc2O1` (centres undefined), for which the cell count in assay [1] turned out to be 646. The inhibition was -4.9% (inactive) in assay [1], -28.4% (inactive) in assay [3], -5.76% (inactive) in assay [7] and -29.4% (inactive) in assay [8]. The inhibition of aggregation in assay [2] is -3.1% (inactive). Also, the nuclei count was determined as 118% in assay [2] and 119% in assay [3]. In addition, the fluorescence slope in assay [4] was -0.608 (inactive). Besides, the NADPH fluorescence slope in assay [5] was -3.7e-05 (inactive). In addition, in assay [6], the slope is 0.00702 (inactive).
Turning to `Cc1ncc(CSc2nc3ccccc3[nH]2)c(N)n1`, in assay [1], the cell count worked out at 920. In addition, the inhibition in assay [1] was 11.9% (inactive); in assay [3], -37.5% (inactive); in assay [7], 4.12% (inactive); in assay [8], -10.7% (inactive). Also, in assay [2], the inhibition of aggregation is -17.1% (inactive). For the same compound, the nuclei count in assay [2] was 115%; in assay [3] it was 109%. The fluorescence slope in assay [4] was -0.606 (inactive). In addition, the NADPH fluorescence slope in assay [5] was -9.7e-06 (inactive). In addition, in assay [6], the slope is 0.00699 (inactive).
For the compound `Cc1cccc2sc(NC(=O)Cn3cccc3)nc12`, the cell count in assay [1] was 518. Further, the inhibition in assay [1] is -1.1% (inactive); in assay [3], -13.1% (inactive); in assay [7], -3.68% (inactive); in assay [8], -14% (inactive). Also, the inhibition of aggregation in assay [2] was -6.6% (inactive). In addition, the results for the nuclei count in assay [2] and in assay [3] were 59.1% and 100%, respectively. In assay [4], the fluorescence slope was -0.603 (inactive). Also, the NADPH fluorescence slope in assay [5] is -2.8e-05 (inactive). Moreover, the slope in assay [6] is 0.0115 (active).
`CCOC(=O)C1CCCN(C(=O)c2sc3nc(-c4ccccc4)cn3c2C)C1` (centres undefined): the cell count in assay [1] was 631. The inhibition in assay [1] is 13.2% (inactive); in assay [3] it was 67.6% (active); in assay [7], -20.7% (inactive); in assay [8], -120% (inactive). Further, the inhibition of aggregation in assay [2] is 5.7% (inactive). The values for the nuclei count in assay [2] and in assay [3] were 103% and 76.5%, respectively. Moreover, the fluorescence slope in assay [4] is -0.544 (inactive). For the same compound, the NADPH fluorescence slope in assay [5] was 1.7e-05 (inactive). Besides, the slope in assay [6] was 0.00524 (inactive).
As to `O=C1CCCC(O)=C1C=Nc1ccc2c(c1)oc1ccccc12`, the cell count in assay [1] was 403. The inhibition in assay [1] was 1.7% (inactive); in assay [3], 24.8% (inactive); in assay [7] it was -23% (inactive); in assay [8] it was -100% (inactive). In addition, the inhibition of aggregation in assay [2] was -0.4% (inactive). Also, the nuclei count in assay [2] amounted to 95.2%; in assay [3] it was 106%. The fluorescence slope in assay [4] is -0.09 (active). For the same compound, in assay [5], the NADPH fluorescence slope was 1.4e-05 (inactive). In assay [6], the slope is 0.00678 (inactive).
With `Cn1c(SCC(=O)N2CCN(c3cccc(Cl)c3)CC2)nnc1-c1ccncc1`, the cell count in assay [1] was 689. In addition, the inhibition in assay [1] is -5.1% (inactive); in assay [3] it was -92% (inactive); in assay [7], 1.74% (inactive); in assay [8], -27.2% (inactive). The inhibition of aggregation in assay [2] was -15% (inactive). Moreover, the figures for the nuclei count in assay [2] and in assay [3] were 104% and 142%, respectively. Further, the fluorescence slope in assay [4] is -0.373 (inactive). The NADPH fluorescence slope in assay [5] was 2.3e-06 (inactive). Moreover, the slope in assay [6] is 0.00664 (inactive).
As for `CCOC(=O)C(NCc1ccccc1OC)(NC(C)=O)C(F)(F)F` (centres undefined), in assay [1], the cell count turned out to be 279. Further, the inhibition was -1.5% (inactive) in assay [1], -72.8% (inactive) in assay [3], 5.22% (inactive) in assay [7] and 4.4% (inactive) in assay [8]. Further, the inhibition of aggregation in assay [2] is 14.4% (inactive). Besides, the nuclei count in assay [2] turned out to be 97.8%; in assay [3] it was 125%. For the same compound, the fluorescence slope in assay [4] is -0.616 (inactive). The NADPH fluorescence slope in assay [5] is -5.3e-06 (inactive). The slope in assay [6] was 0.00702 (inactive).
For the compound `O=C1CC(C(=O)Nc2ccc(Br)cc2)C2(CCCC2)O1` (centres undefined), the cell count in assay [1] is 630. Further, the inhibition in assay [1] is -4.1% (inactive); in assay [3], -70% (inactive); in assay [7], 16.6% (inactive); in assay [8], 11.8% (inactive). In assay [2], the inhibition of aggregation was -3.7% (inactive). In addition, the nuclei count in assay [2] stood at 102%; in assay [3] it was 98.1%. In assay [4], the fluorescence slope is -0.406 (inactive). Moreover, the NADPH fluorescence slope in assay [5] is -3e-05 (inactive). The slope in assay [6] is 0.00668 (inactive).
For `O=C1NC(Cc2c[nH]c3ccccc23)C(=O)N1CCOc1ccccc1` (centres undefined), the cell count in assay [1] amounted to 674. Also, the inhibition in assay [1] is 4.9% (inactive); in assay [3], -14.9% (inactive); in assay [7], 13.6% (inactive); in assay [8], 19.7% (inactive). Further, in assay [2], the inhibition of aggregation is 3.1% (inactive). For the same compound, the nuclei count in assay [2] was found to be 120%; in assay [3], 138%. Also, in assay [4], the fluorescence slope was -0.429 (inactive). Moreover, the NADPH fluorescence slope in assay [5] is -4.2e-05 (inactive). In addition, the slope in assay [6] was 0.00422 (inactive).
As for `COc1ccccc1N(CC(=O)NCc1ccccn1)S(C)(=O)=O`, the cell count in assay [1] was determined as 355. Moreover, the inhibition was -7.9% (inactive) in assay [1], 29.3% (inactive) in assay [3], 7.95% (inactive) in assay [7] and 32.3% (inactive) in assay [8]. Moreover, the inhibition of aggregation in assay [2] was 26.7% (inactive). For the same compound, the nuclei count in assay [2] stood at 83.6%; in assay [3], 75.4%. The fluorescence slope in assay [4] is -0.422 (inactive). Moreover, the NADPH fluorescence slope in assay [5] is -4.6e-05 (inactive). In addition, the slope in assay [6] was 0.00261 (inactive).
